p-CIP stab down: p/CIP-EGFP fusion destabilizers, primary screen, fluorescence, F442A cells; decrease of EGFP signal, % at 10 µM; 16 h; AID 1984, 2009; 290,000 compounds, 0.01% hits;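 active means EGFP signal decrease of at least 30% at 10 µM or well 3 SD below plate mean, unless failing retest; inactive means the rest, including hits failing retest or dose response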
VLA-4 inh: inhibition in human VLA-4 binding assay, primary screen, VLA-4 allosteric modulator project, MLPCN library, flow cytometry, VLA-4 expressing cells; ligand binding flow cytometry; inhibition, % (about 7 µM as worked out from the volumes in the protocol); 330,000 compounds, 0.2% hits; AID 2557, 2010; in the data active means inhibition above about 50%
GASC-1 inh: inhibitors of GASC-1 histone demethylase, primary screen, biochemical, fluorescence, DELFIA europium | Lysine-specific demethylase 4C (Homo sapiens), Q9H3R0 | GST-JMJD2C(1-420) H3K9me3 demethylation | inhibition, % at 2.35 µM | 330,000 compounds, 0.069% hits | AID 2099, 2009;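 active means more than half of a compound's replicate wells show inhibition beyond 50%, single wells judged on their own value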;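 further: signal counts dimethyl H3K9 product captured on neutravidin plate; 0% = median of DMSO wells and 100% = 0.3 times that DMSO median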
GPR7 antag: GPR7 receptor antagonists, primary screen, cell-based, fluorescence, single concentration; GPR7-expressing cells, fluorescence antagonist assay; inhibition, % at 4.4 µM; 290,000 compounds, 1.1% hits; AID 1861, 2009; in the data active means inhibition above about 16%, passing the limit was not always enough;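 further: cells stimulated with the agonist NPW; 0% = agonist with vehicle and 100% = vehicle without agonist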
Target sequence (P48145 whole entry, looked up): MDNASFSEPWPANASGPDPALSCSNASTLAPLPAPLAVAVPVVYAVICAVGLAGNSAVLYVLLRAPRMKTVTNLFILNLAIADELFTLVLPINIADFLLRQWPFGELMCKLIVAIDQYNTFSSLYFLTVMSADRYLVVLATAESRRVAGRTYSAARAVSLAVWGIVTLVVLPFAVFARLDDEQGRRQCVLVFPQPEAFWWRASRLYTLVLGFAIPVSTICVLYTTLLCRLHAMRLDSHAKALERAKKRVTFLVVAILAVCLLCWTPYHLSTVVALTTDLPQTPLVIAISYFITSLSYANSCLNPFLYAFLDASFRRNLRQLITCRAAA
GPR7 antag cf: GPR7 receptor antagonists, confirmation, cell-based, fluorescence, single concentration; shares compounds with GPR7 antag; GPR7-expressing cells, calcium fluorescence antagonist mode; inhibition, % at 4.4 µM; 2,400 compounds, 52% hits; in the data active means inhibition above about 24%;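 further: stimulated with the GPR7 agonist NPW; 0% = agonist plus vehicle and 100% = vehicle alone without agonist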
MCHR1 antag: MCHR1 antagonists in cells, counter-screen for GPR7 antagonist project, cell-based, fluorescence, human | shares compounds with GPR7 antag | MCHR1-expressing cells, fluorescence antagonist assay | inhibition, % at 4.4 µM | 2,400 compounds, 62% hits | AID 2148, 2009; in the data active means inhibition above about 22%;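 further: 0% = vehicle with agonist and 100% = vehicle without agonist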
An asterisk follows results filed as active. Most compounds without a hit are left out; they make up all but 1.2% or so of the library.

Screening COC(=O)C(O)(c1ccc(N(C)C(=O)c2ccc(Cl)c(Cl)c2)cc1)C(F)(F)F (centres undefined) returned p-CIP stab down -17.6, VLA-4 inh 17.4, GASC-1 inh 0.5, GPR7 antag 33.0*, GPR7 antag cf 29.8* and MCHR1 antag -3.0.
Screening Cc1nonc1-c1nc(-c2nonc2N)n[nH]1 returned p-CIP stab down -11.0, VLA-4 inh 3.8, GASC-1 inh 9.1, GPR7 antag 32.0*, GPR7 antag cf 13.0 and MCHR1 antag 3.6.
`COC(=O)C1=C(c2cccc(OCc3ccccc3)c2)C[C@@H]2CC[C@H]1N2C(=O)NCc1ccc(Cl)cc1` gave VLA-4 inh 1.4 and GASC-1 inh -0.8.
`CCOc1ccc(Cl)cc1CNCCc1ccc(F)cc1` gave p-CIP stab down 4.9, VLA-4 inh 7.3, GASC-1 inh 1.7, GPR7 antag 32.6*, GPR7 antag cf 30.0* and MCHR1 antag 28.8*.
`Cc1c(CCN)ccc2c1[nH]c1ccccc12` gave p-CIP stab down -10.7, VLA-4 inh 17.1, GASC-1 inh -8.8, GPR7 antag 37.0*, GPR7 antag cf 36.6* and MCHR1 antag 27.2*.
`COc1ccc(/C=C/C2=CCN(C)CC2)cc1` gave p-CIP stab down -8.6, VLA-4 inh 0.0, GASC-1 inh -0.8 and GPR7 antag -3.5.
`COC(=O)C1=C(c2cccc(OCc3ccccc3)c2)C[C@@H]2CC[C@H]1N2C(=O)NCCc1ccc(F)cc1` gave VLA-4 inh 18.7.
For COc1ccccc1-n1c(O)c(/C=C2\C=Nc3ccccc32)c(=O)[nH]c1=O the results were p-CIP stab down 7.6, VLA-4 inh -30.6, GASC-1 inh -27.5, GPR7 antag 29.3*, GPR7 antag cf 39.1* and MCHR1 antag 53.0*.
For Oc1ccc(C2NCc3ccccc3-n3cccc32)cc1Cl (centres undefined) the results were p-CIP stab down 5.7, VLA-4 inh -1.0, GASC-1 inh 1.0 and GPR7 antag 2.9.
For OC(c1cccc(Cl)c1)(c1cccc(Cl)c1)C1CN2CCC1CC2 (centres undefined) the results were p-CIP stab down -4.7, VLA-4 inh 3.5, GASC-1 inh -2.6, GPR7 antag 33.6*, GPR7 antag cf 43.6* and MCHR1 antag 50.6*.
CC(C)OC(=O)Cc1ccccc1 was read as VLA-4 inh 17.8 and GASC-1 inh 4.5.
Screening Clc1ccc(CSC(Cn2ccnc2)c2ccc(Cl)cc2Cl)cc1 (centres undefined) returned p-CIP stab down 4.0, VLA-4 inh 40.3, GASC-1 inh -12.1 and GPR7 antag 15.7.
NCCc1c(Cc2ccccc2)[nH]c2ccccc12 was read as VLA-4 inh -5.7 and GASC-1 inh 22.5.
`CC(C)CN(CC(C)C)C(=O)C1C2c3ccccc3C(c3ccccc32)C1C(=O)O` (centres undefined) gave p-CIP stab down -0.2 and GPR7 antag -4.6.
c1cc2n(c1)-c1c(ccc3c1OCO3)CNC2c1ccc2c(c1)OCO2 (centres undefined) was read as p-CIP stab down -1.0, VLA-4 inh 22.4, GASC-1 inh -2.8, GPR7 antag 24.6*, GPR7 antag cf 49.1* and MCHR1 antag 29.6*.
`CCOC(=O)CC(NC(=O)C(Cc1ccc(N(CCCl)CCCl)cc1)NC(C)=O)C(=O)OCC` (centres undefined) gave p-CIP stab down -16.8, VLA-4 inh -4.8, GASC-1 inh 7.7 and GPR7 antag -9.6.
For CCOc1cc2c(cc1OCC)-n1cccc1C(c1ccc(C(C)C)cc1)NC2 (centres undefined) the results were p-CIP stab down -0.7, VLA-4 inh 7.0, GASC-1 inh 3.2, GPR7 antag 36.4*, GPR7 antag cf 33.7* and MCHR1 antag 62.0*.
O=C1NC(=O)N(c2ccc(Cl)cc2)C(=O)/C1=C\c1ccc(Sc2nc3ccccc3[nH]2)o1 was read as p-CIP stab down -2.1, VLA-4 inh 3.6, GASC-1 inh 8.9 and GPR7 antag -2.9.
Screening O=C(COc1ccc(Cl)cc1)N1CCN(Cc2ccc([N+](=O)[O-])cc2)CC1 returned p-CIP stab down -26.6, VLA-4 inh -1.6, GASC-1 inh 4.0, GPR7 antag 30.0*, GPR7 antag cf 27.8* and MCHR1 antag 46.5*.
For Cc1cc(Oc2cc(NN3CCCCC3)c([N+](=O)[O-])cc2[N+](=O)[O-])ccc1[N+](=O)[O-] the results were p-CIP stab down -9.0, VLA-4 inh -1.5, GASC-1 inh -9.2 and GPR7 antag -17.1.
For CN1CC=C(/C=C/c2ccc(-c3ccccc3)cc2)CC1 the results were p-CIP stab down -5.4, VLA-4 inh 29.4, GASC-1 inh -1.3, GPR7 antag 50.6*, GPR7 antag cf 63.0* and MCHR1 antag 50.8*.
Screening CC(=O)OC1=CC[C@H]2[C@@H]3CC[C@H]4C[C@H](OC(C)=O)[C@@H](OC(C)=O)C[C@]4(C)[C@H]3CC[C@]12C returned VLA-4 inh 4.2 and GASC-1 inh -0.2.
Oc1ccccc1-[n+]1c(-c2ccccc2)cc(-c2ccccc2)cc1-c1ccccc1 was read as VLA-4 inh -34.0 and GASC-1 inh -5.2.
`Clc1ccc(COC(Cn2ccnc2)c2ccc(Cl)cc2Cl)cc1` (centres undefined) gave p-CIP stab down 2.7, VLA-4 inh 10.2, GASC-1 inh -7.0, GPR7 antag 30.5*, GPR7 antag cf 59.0* and MCHR1 antag 62.3*.
For COC(=O)C(O)(c1ccc(N(C)C(=O)c2cccs2)cc1)C(F)(F)F (centres undefined) the results were p-CIP stab down -17.6, VLA-4 inh -13.6, GASC-1 inh 6.0 and GPR7 antag -13.0.
Screening COc1ccc(C2NCc3ccc4c(c3-n3cccc32)OCO4)cc1O (centres undefined) returned p-CIP stab down 9.3, VLA-4 inh 19.4, GASC-1 inh 7.3, GPR7 antag 49.6*, GPR7 antag cf 53.2* and MCHR1 antag 37.0*.
Nc1ccccc1-[n+]1c(-c2ccccc2)cc(-c2ccccc2)cc1-c1ccccc1 was read as p-CIP stab down 1.1, VLA-4 inh -21.3, GASC-1 inh -7.1, GPR7 antag 83.7*, GPR7 antag cf 76.1* and MCHR1 antag 65.7*.
Screening O=C1CC(N2CC=C(c3ccccc3)CC2)C(=O)N1c1ccc(F)cc1 (centres undefined) returned p-CIP stab down 5.5, VLA-4 inh -22.9, GASC-1 inh 7.1, GPR7 antag 24.4*, GPR7 antag cf 4.7 and MCHR1 antag 7.6.

Screening data: PubChem, several laboratories
